From PubChem BioAssay AID1851 (National Center for Advancing Translational Sciences (NCATS), 2009)
Values joined by “and” are separate entries in the source; they are usually repeats but may differ in a detail not shown here. Identical values can stand only once. Among all 16,000 compounds or so, about 5,800 (36%) were called active. Another 23% or so got no clear call; they are omitted. The call rests on the fitted dose curve; in most records, active means well fitted curve in the direction sought with a large enough effect; inconclusive means small, poorly fitted or top-dose-only effect, or effect the other way; inactive means no such curve, though single readings can be large or run the other way. Some of the results follow. A structure can be active in one record and inactive in another.

Biological target: Cytochrome P450 2C19 (Homo sapiens) (UniProt P33261)
Sequence (P33261 whole entry, looked up): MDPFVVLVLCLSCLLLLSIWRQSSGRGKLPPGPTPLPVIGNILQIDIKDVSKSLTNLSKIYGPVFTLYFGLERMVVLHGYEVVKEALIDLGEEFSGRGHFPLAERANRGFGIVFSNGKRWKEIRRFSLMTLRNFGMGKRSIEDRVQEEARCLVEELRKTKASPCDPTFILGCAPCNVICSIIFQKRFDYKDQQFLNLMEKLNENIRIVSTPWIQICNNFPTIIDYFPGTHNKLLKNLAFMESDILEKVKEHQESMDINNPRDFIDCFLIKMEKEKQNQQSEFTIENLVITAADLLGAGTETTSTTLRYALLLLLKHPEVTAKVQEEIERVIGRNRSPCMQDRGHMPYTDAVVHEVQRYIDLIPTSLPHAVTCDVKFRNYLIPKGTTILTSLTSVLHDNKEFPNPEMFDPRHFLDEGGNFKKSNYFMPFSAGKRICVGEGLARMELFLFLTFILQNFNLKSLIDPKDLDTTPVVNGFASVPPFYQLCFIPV
Experiment: Cytochrome panel assay with activity outcomes
Conditions: recombinant CYP, pro-luciferin dealkylation, luminescence, p450-cyp2c19; series mostly up to 57.1 µM
On the % scale 0 is the no-effect control and ±100 the full control effect.

Structure (SMILES)	AC50	activity, negative = inhibition
O=c1c2ccccc2c2ccccc2c(=O)n1-c1cc2c3ccccc3ccc2c2ccccc12	0.158 µM (active)	
CCCCC/C=C\C/C=C\C/C=C\C/C=C\CCCC(=O)NCC(=O)O	inactive	
COc1cc2c(cc1OC)[C@H](C)NCC2	inactive	
CCCN(CCC)[C@@H]1CCc2c(OC)cccc2[C@@H]1C	inactive	
CS(=O)(=O)N1CCCC(C(=O)N2CCC3(CC2)OCCO3)C1 (stereo not given)	10 µM (active)	
CN1C(=O)COc2c(C(=O)N[C@@H]3CN4CCC3CC4)cc(Cl)cc21	inactive	
C[C@]12N[C@@H](Cc3ccccc31)c1ccccc12	inactive	
CCc1cc2c(nc1CC)CCN(CC/C(C)=N/OC)C2		6.29% [at 11.4 µM] (inactive)
CC[C@@H](CO)NC(=O)[C@H]1C=C2c3cccc4c3c(cn4C)C[C@H]2N(C)C1	0.126 µM (active)	
c1ccc2nc(N3CCNCC3)ccc2c1	inactive	
COc1ccc2c3c1O[C@@H]1C(=O)CC[C@@]4(O)[C@@H](C2)N(CC2CC2)CC[C@]314	inactive	
NNC(=O)c1ccc(O)cc1	inactive	
C[C@H]1CC[C@]2(OC1)O[C@@H]1C[C@@H]3[C@@H]4CC[C@H]5C[C@@H](O)CC[C@]5(C)[C@@H]4CC(=O)[C@@]3(C)[C@H]1[C@@H]2C	inactive	
CNC[C@H](O)c1ccc(O)cc1	inactive	
COc1ccc2c(c1)[C@]13CCCC[C@@H]1[C@H](C2)NCC3	inactive	
CCCCN1C(=O)/C(=C\c2ccco2)C(=O)N(CCc2ccccc2)C1=O	10 µM (active)	
O=c1[nH]oc2c1CCNC2	inactive	
O=P(Nc1ccccc1)(Nc1ccccc1)Oc1cccc(Cl)c1	5.01 µM (active)	
OC1(c2ccc(Cl)cc2)CCN(Cc2c[nH]c3ccccc23)CC1	inactive	
COc1cc2c(cc1OC)[C@@H]1C(=O)c3ccc4c(c3O[C@@H]1CO2)C=CC(C)(C)O4	5.01 µM (active)	
CS(=N)(=O)CC[C@H](N)P(=O)(O)O (stereo not given in full)		2.48% [at 11.4 µM] (inactive)
CN(CCC(=O)O)C1=Nc2ccc(Cl)cc2C(c2ccccc2)=[N+]([O-])C1		-1.35% [at 11.4 µM] (inactive)
CC1=NN(c2ccc(S(=O)(=O)O)cc2C)C(=[OH+])[C@H]1N=Nc1cc(S(=O)(=O)O)ccc1C(=O)O.O.[Cr]		33.2% [at 11.4 µM] (inactive)
COc1ccc(C2NCc3ccc4c(c3-n3cccc32)OCO4)cc1OC (stereo not given)	3.16 µM (active)	

Structure (SMILES)	AC50	activity, negative = inhibition
N[C@H](CCCCCP(=O)(O)O)C(=O)O	inactive	
CN(C)[C@@H]1C(=O)C(C(N)=O)=C(O)[C@]2(O)C(=O)C3=C(O)c4c(O)cccc4[C@@](C)(O)[C@H]3[C@H](O)[C@@H]12	inactive	
NC(=O)c1ccc(C(=O)Nc2ccc([As](=O)(O)O)cc2)cc1		10.2% [at 11.4 µM] (inactive)
CO[C@H]1C=C2CCN(C)[C@@H]2[C@@H]2c3cc4c(cc3C(=O)O[C@H]21)OCO4		-44.6% [at 25.6 µM] (inactive)
COc1cc2c(cc1OC)[C@]13CC[N@+]4(C)CC5=CCO[C@H]6CC(=O)N2[C@@H]1[C@@H]6[C@@H]5C[C@]34O		-1.84% [at 11.4 µM] (inactive)
CCSCC[C@H](N)C(=O)O		-18% [at 11.4 µM] (inactive)
C[N+](C)(C)CC#CCN1CCCC1=O	inactive	
CC[C@]1(OC(=O)CN)C(=O)OCc2c1cc1n(c2=O)Cc2cc3ccccc3nc2-1		17% [at 11.4 µM] (inactive)
c1ccc(CN2CCC3(CCc4ccccc43)CC2)cc1	2.51 µM (active)	
c1ccc(N2CC3(CCNCC3)C2)cc1	inactive	
O=P(O)(O)c1ccccc1 (tested in a mixture with another compound)		41.3% [at 11.4 µM] (inactive)
CC(O)(CS(=O)(=O)c1ccccc1)C(=O)Nc1cccc(C(F)(F)F)c1 (stereo not given)	2.24 µM (active)	
C1CCc2nnnn2CC1	inactive	
CC[C@H](C)C(=O)O[C@@H]1[C@H](O)[C@@H]2[C@H](CN3C[C@@H](C)CC[C@@H]3[C@@]2(C)O)[C@@H]2C[C@@]34O[C@@]5(O)[C@@H](OC(=O)[C@](C)(O)CC)CC[C@@]3(C)[C@H]5[C@H](OC(C)=O)[C@@H](OC(C)=O)[C@H]4[C@]12O	inactive	
C[N+]1(C)C2CC(OC(=O)C(CO)c3ccccc3)CC1[C@@H]1O[C@H]21 (stereo not given in full)	inactive	
CCCn1c(=O)c2[nH]c(C3CCCC3)nc2n(CCCOC(=O)c2ccc(S(=O)(=O)F)cc2)c1=O	inactive	
O=C(Oc1ccccc1)N1CCC2(CCN(Cc3ccncc3)CC2)CC1	inactive	
O=C(CNS(=O)(=O)c1ccc(Br)s1)N1CCC2(CC1)OCCO2	2.82 µM (active)	
COc1ccc(C(=O)OC2C[C@H]3CC[C@@H](C2)N3C)cc1OC (stereo not given in full)		-8.31% [at 25.6 µM] (inactive)
CCCN1CCC[C@H](c2cccc(O)c2)C1	inactive	
CN1[C@@H]2CC[C@H]1CC(NC(=O)c1nn(C)c3ccccc13)C2 (stereo not given in full)	inactive	
C[C@@]12CCC(=O)C=C1C=C[C@H]1[C@H]3CC[C@](O)(CCC(=O)O)[C@]3(C)CC[C@@H]12	inactive	
N[C@H](CCl)C(=O)O	inactive	
c1ccc(CCN2CCOCC2)nc1		1.5% [at 11.4 µM] (inactive)

Structure (SMILES)	AC50	activity, negative = inhibition
C/C=C1\C[N@@+]2(C)CC[C@@]34C(=C(C=O)[C@H]1C[C@H]32)Nc1ccccc14	inactive	
C[C@H](N)[C@H](O)c1ccc(O)c(O)c1	inactive	
O=C(O)CC[N+](=O)[O-]	inactive	
COc1ccc(C[C@@H]2NC[C@H](O)[C@@H]2OC(C)=O)cc1		27.1% [at 25.6 µM] (inactive)
O=C1CS[C@@H](c2ccccc2Cl)c2cc(Cl)ccc2N1	25.1 µM (active)	
O=C(O)[C@H]1[O][Sb][O][C@@H](C(=O)O)C1O (stereo not given in full)		15.3% [at 11.4 µM] (inactive)
NCCc1ccc(S(=O)(=O)F)cc1	inactive	
c1ccc(CN2CC[C@@]3(CCCNC3)C2)cc1	inactive	
O=P(c1ccccc1)(c1ccccc1)N1CC2(CC2)CC(O)(c2ccccc2)C1 (stereo not given)	inactive	
CCCN(CCC)[C@@H]1CCc2ccc(O)cc2C1	inactive	
NCCCNCCSP(=O)(O)O	inactive	
CC[C@H]1CN2CC[C@@H]1C[C@H]2[C@@H](O)c1ccnc2ccc(OC)cc12	inactive	
CC(N)Cc1ccccc1Sc1ccc(O)cc1 (stereo not given)	15.8 µM (active)	
CC(C)CN1CCCC2(CCN(C(=O)c3ccncc3)CC2)C1	inactive	
CCNC(=O)O/N=C(\C)c1sc(-c2ccccc2)nc1C	11.2 µM (active)	
C[N+]1([O-])[C@@H]2CC[C@H]1CC(OC(=O)[C@@H](CO)c1ccccc1)C2 (stereo not given in full)		10% [at 25.6 µM] (inactive)
C[C@@]12CC[C@H]3[C@@H](CCC4=CC(=O)CC[C@]43C)[C@H]1CC[C@H]2C(=O)CO	inactive	
CC(C)[C@]1(O)[C@@H](OC(=O)c2ccc[nH]2)[C@]2(O)[C@@]3(C)C[C@@]4(O)O[C@@]5([C@H](O)[C@@H](C)CC[C@]35O)[C@]2(O)[C@]41C		23.6% [at 11.4 µM] (inactive)
O=C(Nc1ccc(F)cc1F)c1cccnc1Oc1cccc(C(F)(F)F)c1	1.26 µM (active)	
O=C(O)CN1CCN(CC(=O)O)CC(=O)[O][Hg][O]C(=O)C1	0.794 µM (active)	
CN1C(=O)C(=Cc2ccc(N3CCCCCC3)o2)C(=O)N(C)C1=S	2.24 µM (active)	
c1ccc(CN2CCN(Cc3ccc4c(c3)OCCO4)CC2)cc1	inactive	
COc1cc(C[C@H](C)N)c(OC)cc1I	inactive	
C/C=C1\C[C@H](C)[C@@](O)(CO)C(=O)OCC2=CCN3CC[C@@H](OC1=O)[C@@H]23		-42% [at 25.6 µM] (inactive)

Structure (SMILES)	AC50	activity, negative = inhibition
Cc1o[nH]c(=O)c1C[C@H](N)C(=O)O	inactive and 2.51 µM (active)	
CCCc1cc2c(n1Cc1cccc(Cl)c1)C(C)C1CN(C(=O)c3ccccc3)C(C)(C(=O)OC)C21 (stereo not given)	15.8 µM (active)	
CCN1C[C@@]2(COC)[C@H]3[C@@H](OC)[C@H]4C1[C@@]3([C@H](OC)C[C@@H]2O)[C@H]1C[C@@]2(O)[C@@H](OC(=O)c3ccccc3)[C@@H]1[C@@]4(OC(C)=O)[C@H](O)[C@@H]2OC	inactive	
C[C@H](N)c1cccc(Cl)c1Cl	inactive	
C=C(CC1(C(C)NP(=O)(c2ccccc2)c2ccccc2)CC1)c1ccccc1 (stereo not given)	10 µM (active)	
O=c1cc(-c2ccc(O)cc2)oc2cc(O)cc(O)c12	inactive	
CCC[C@@](C)(COC(N)=O)COC(=O)NC(C)C	inactive	
CN(C(=O)Cc1ccc(Cl)c(Cl)c1)[C@@H](CN1CCCC1)c1cccc(OCC(=O)O)c1	inactive	
COC(=O)Nc1nc2ccc(C(=O)c3cccs3)cc2[nH]1	inactive	
O=C1c2cc([N+](=O)[O-])ccc2-c2ccc3c4ccc5c6c(ccc(c7ccc1c2c73)c64)C(=O)c1cc([N+](=O)[O-])ccc1-5		-4.82% [at 11.4 µM] (inactive)
Clc1cccc(N2CCNCC2)c1	inactive	
Cn1cc(C(=O)C(=O)N[C@H]2CN3CCC2CC3)c2ccccc21	inactive	
S=C=Nc1cccc(C2(N3CCCCC3)CCCCC2)c1	inactive	
CC(C)C[C@H](NP(=O)(O)O[C@@H]1O[C@@H](C)[C@@H](O)[C@@H](O)[C@H]1O)C(=O)N[C@@H](Cc1c[nH]c2ccccc12)C(=O)O	inactive	
C[C@@H]1[C@@H]2Cc3ccc(O)cc3[C@@]1(C)CCN2CC1CC1	inactive	
O=C(O)c1ccccc1-c1c2cc(Br)c(=O)cc-2oc2[c]([Hg])c(O)c(Br)cc12	3.16 µM (active)	
CC[C@H](C(=O)[C@H](C)[C@H](O)[C@H](C)CCc1ccc(C)c(O)c1C(=O)O)[C@H]1O[C@](CC)([C@@H]2CC[C@@](O)(CC)[C@H](C)O2)C[C@H]1C	inactive	
COc1ccc2[nH]cc(CCN(C)C)c2c1	inactive	
CCCN(CCC)[C@@H]1CCc2cccc(O)c2C1	inactive	
CCCC[N+]1(C)[C@@H]2CC(OC(=O)[C@@H](CO)c3ccccc3)C[C@H]1[C@H]1O[C@H]12 (stereo not given in full)	inactive	
CCCCc1ccc(-c2nc(NC(=O)C3C4CCC(O4)C3C(=O)O)sc2C)cc1 (stereo not given)	3.98 µM (active)	
CCc1ccc(CCN2CCCCC2)nc1		-27.8% [at 11.4 µM] (inactive)
CCCCN1C(=O)C(C2c3ccccc3C(=O)N2Cc2ccccc2)C(=O)NC1=S (stereo not given)	25.1 µM (active)	
